Screening results (PubChem)
USP30 block – inhibitors of human USP30 deubiquitinase; inhibition, % at 25 µM; Ubiquitin carboxyl-terminal hydrolase 30 (Homo sapiens), Q70CQ3; purified USP30, Ub-rhodamine cleavage fluorescence; 47,000 tested, 5.3% active
USP8 block – inhibitors of human USP8 deubiquitinase; Ubiquitin carboxyl-terminal hydrolase 8 (Homo sapiens), P40818; purified USP8, Ub-rhodamine cleavage fluorescence, 30 min; inhibition, % at 20 µM; 47,000 tested, 4.2% active
USP17 inh – inhibitors of human USP17 deubiquitinase | inhibition, % at 50 µM | purified USP17, Ub-rhodamine cleavage fluorescence, 3 h | 47,000 tested, 6.5% active
USP28 inh – inhibitors of human USP28 deubiquitinase | 47,000 tested, 3% active | Ubiquitin carboxyl-terminal hydrolase 28 (Homo sapiens), Q96RU2 | AID 1645857, 2021 | inhibition, % at 25 µM | purified USP28, Ub-rhodamine cleavage fluorescence, 30 min
Active calls of the source: *; i = inactive; x = no result shown. Shown are actives, neighbours in structure and some others; about 13% of the full set was active somewhere. Cut-off read from the data, not from the text of the source: active = inhibition above about 30%; inactive = the rest.

SMILES | USP30 block | USP8 block | USP17 inh | USP28 inh
CC1CCN(c2ccc3nnc(CCC(=O)NCCN4CCOCC4)n3n2)CC1 | 17 | 23 | 13 | 9
CNC(=O)C1CCN(c2nc3ccc(-c4ccc(F)cc4)nc3s2)CC1 | -110 | -196 | 10 | 3
Cc1n[nH]c(C)c1CC(=O)N1CCCCC1c1nnc(-c2nccc3ccccc23)o1 (stereo unspecified) | 11 | 3 | 0 | 2
O=C(Cn1ccc2ccc([N+](=O)[O-])cc21)NCc1ccc2c(c1)OCO2 | -183 | -99 | -39 | -39
CCOc1ccc(C(=O)N2CCC(c3nc4c(nnn4Cc4ccccc4Cl)c(=O)[nH]3)CC2)cc1 | 3 | -45 | 8 | 0
CCN1CCN(C(=O)Cn2c(=O)[nH]c3c(-c4ccccc4)c[nH]c3c2=O)CC1 | 19 | -1 | 14 | 7
COc1ccccc1N(C)S(=O)(=O)c1ccc(C(=O)Nc2cccc(-n3cnnn3)c2C)cc1 | 28 | 15 | 35* | 23
COc1c(O)c(O)c2c(=O)cc(-c3ccc(O)cc3)oc2c1OC | 13 | 20 | 67* | 40*
N#Cc1cccc(NC(=O)COC(=O)c2n[nH]c3ccccc23)c1 | -120 | 28 | 47* | 8
O=C(NCCc1c[nH]c2ccc(F)cc12)c1cn2cc(Cl)ccc2n1 | -24 | -1 | 24 | 6
Cc1ccc2nc(C(=O)N3CCOC(c4cc(=O)[nH]c(C)n4)C3)cn2c1 (stereo unspecified) | 15 | 0 | 10 | 8
O=C(c1ccccc1F)N1CCC(c2nc3ccccc3o2)CC1 | -131 | -26 | -31 | -48
COc1ccc(-c2nnc3ccc(SCC(=O)N4CCCc5ccccc54)nn23)cc1 | -6 | -7 | -6 | 2
CC1N=C(NC#N)Nc2ccccc21 (stereo unspecified) | -109 | 1 | -28 | -30
O=C(NC1CCCCC1)C1CC(=O)N(c2cccc(-c3noc(-c4cccs4)n3)c2)C1 (stereo unspecified) | x | -4 | 39* | x
CCN(CC)c1ccc2ccc(C(=O)N3CCN(c4ccncc4)CC3)cn12 | 36* | -184 | -10 | 19
O=C1COC2(CCNCC2)CN1Cc1ccc(F)cc1 | 1 | -35 | -3 | -3
COc1ccc2c(c1)CCc1c-2n[nH]c1C(=O)Nc1ccccc1OC | -35 | 1 | 50* | -7
COC[C@H]1CCCN1C(=O)CC[C@H]1CNC(=O)[C@@H]2[C@@H](CCN2C2CCOCC2)N1C | 29 | 40* | -38 | 31*
COCCCNC(=O)c1ccc(Cn2c(=O)c3ccccc3n(CC(=O)NC3CCCCC3)c2=O)cc1 | 46* | 0 | 62* | 20
Cc1cccc(NC(=O)CC2C(=O)Nc3nc(-c4ccccc4)nn32)c1 (stereo unspecified) | 31* | 19 | 16 | 14
O=C(c1ccc2ccc(N3CCOCC3)n2c1)N1CCOCC1 | i | -45 | -148 | -165
O=C(Cn1cnc2sc3c(c2c1=O)CCC3)NCCC1=CCCCC1 | -14 | 78* | -4 | 6
COc1ccc2c(CNCCc3ccccc3)c(C(=O)O)n(Cc3ccc(F)cc3Cl)c2c1 | 30* | 0 | -10 | 21
CCOc1ccc(NC(=O)CSCC(=O)Nc2cccc(C)c2)cc1 | -5 | 0 | 0 | 1
SMILES | USP30 block | USP8 block | USP17 inh | USP28 inh
CCc1ccc(N2C(=O)c3ccccc3C2C(=O)NCc2ccccc2OC)cc1 (stereo unspecified) | 63* | 0 | 68* | 23
O=C(Cc1ccc(F)cc1)N1CCC([C@@H]2C[C@H](C(F)F)n3ncnc3N2)CC1 | 23 | 12 | 9 | 12
N#C/C(=C\c1cn(CCC(N)=O)c2ccccc12)c1nc2ccccc2[nH]1 | -130 | -15 | 40* | -23
Cc1nn(-c2ccccc2)c2nc(C3CCN(C(=O)c4n[nH]c5c4CCC5)CC3)ccc12 | 38* | 18 | 15 | 10
Cc1nc(N2CCCC2)ncc1-c1cc(=O)[nH]c(Nc2ccc(F)cc2)n1 | 30 | 25 | 6 | -133
Cn1c(=O)n(CC(=O)NCc2cccc(F)c2)c2cccnc21 | x | -6 | -1 | x
COCCNc1ncnc2c1oc1nc(CC(C)C)c3c(c12)CCC3 | 44* | 7 | -14 | 10
CCC(Cc1ccccc1)NC(=O)c1cc2sc(Cl)cc2n1C (stereo unspecified) | -23 | -47 | -13 | -24
O=C(Nc1oc2ccccc2c(=O)c1-c1ccc(F)cc1)c1ccccc1 | 18 | 2 | 8 | 13
COCCNC(=O)Cn1c(=O)n(Cc2ccccc2)c(=O)c2c3c(sc21)CCC3 | 59* | 14 | 29 | 17
Cc1ccc(S(=O)(=O)Nc2ccc(Cl)cc2)cc1NC(=O)CC(=O)c1ccccc1 | -2 | 51* | 38* | 7
COc1cc(N)c(Cl)cc1C(=O)OCC(=O)c1ccc2c(c1)OCCO2 | 0 | -3 | 1 | 55*
O=C(Nc1nnc2n1CCCS2)c1ccc(Cl)cc1 | 2 | -163 | -30 | 16
CC(C)c1cc(C(=O)O)nc2nncn12 | x | -5 | -8 | x
Cc1cc(-c2cnc(N3CCSCC3)nc2-c2ccoc2)on1 | -3 | -5 | 7 | 41*
CCOC(=O)c1ccc(OCC2c3cc(OC)c(OC)cc3CCN2C(=O)C(C)Oc2ccccc2)cc1 (stereo unspecified) | -29 | 85* | 32* | 0
COc1cc2c(C#N)c(OC)nc3c2c(n1)NC(C)(c1ccc(Br)cc1)N3 (stereo unspecified) | -16 | 85* | 0 | 9
COCCN1C(=O)C[C@@H]2[C@H]1CCN2C(=O)c1cncc(C)c1 | 31* | -48 | 7 | 16
CC1CCC(NC(=O)C2(C)Cc3ccccc3C(=O)N2C2CCCCC2)CC1 (stereo unspecified) | 30* | 8 | 14 | 9
O=C(c1ccccc1)N1CC[C@H](c2nnc(-c3ccncc3)o2)C1 | 1 | -4 | -1 | -1
O=C(Cn1cc(C(=O)C2CC2)c2ccccc21)NCc1ccc2c(c1)OCO2 | 6 | 69* | 83* | 51*
O=C(COc1ccc(S(=O)(=O)N2CCOCC2)cc1Cl)Nc1ccc2c(c1)CCC2 | -2 | -5 | 9 | 8
Cc1cc(C)cc(N(C(=O)c2cnccn2)C(C(=O)Nc2ccc(F)cc2)c2ccccc2)c1 (stereo unspecified) | -11 | 1 | x | -1
CC(NC(=O)Cn1c(=O)n(-c2ccccc2)c2ncccc21)c1ccccc1 (stereo unspecified) | -32 | 1 | 0 | -5
COCCN(C(=O)C1CC1)c1nc(-c2ccccc2)cs1 | 20 | 31* | 11 | 18
SMILES | USP30 block | USP8 block | USP17 inh | USP28 inh
COC(=O)c1ccccc1NC(=O)C(C)n1nc(-c2ccccc2)c2cc(Cl)ccc21 (stereo unspecified) | -25 | 0 | -3 | -14
Cc1ccc(S(=O)(=O)NCCn2ccc3ccccc32)cc1 | -139 | -37 | -31 | -38
O=C(O)CCCCCN1C(=O)CC(c2ccc(Cl)cc2)CC1=O | -73 | 55* | 76* | 32*
CCOc1ccc(-c2nnn(CC(=O)N3CCCCC3)n2)cc1 | 20 | 11 | 13 | 20
O=C(c1ccncc1)N1C[C@H](OCc2ccncc2)[C@H]2OCCC[C@H]21 | -12 | -40 | -1 | -12
O=C(c1c2c(N3CCCC3)ncnc2n2ccccc12)N1CCCC1 | -194 | 67* | 19 | -32
